This is an account of results in PubChem BioAssay (Tox21).

Structures are written as SMILES. Several values for one entry are separate records, joined by “and”; a condition that tells them apart may be missing. Identical values can stand only once. Records with an inconclusive call do not appear. Some structures have more than one record in an assay (separate samples or runs), and their calls can disagree. Activity calls are given as the source filed them. Unless noted, calls follow the shape of the dose curve; as a rule, active = well fitted curve in the direction sought with a large enough effect in the repeat runs; inconclusive = weak or mixed curves; inactive = no such curve, though single readings can be large; an effect the other way counts as inactive or inconclusive.

Assay [1] in a line: qHTS assay to identify small molecule agonists of the hypoxia (HIF-1) signaling pathway - cell viability counter screen (AID 1224844; calls by dose curve; also: nearly all actives have a fitted effect of over 50% in size; also: potency is read from the fitted curve at half-maximal effect). In short, it runs like this:
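Cytotoxicity measured by CellTiter-Glo ATP luminescence in the wells also read for beta-lactamase signal. Cells were HRE-bla ME-180 (2,000/well, 0.5% dialyzed FBS), exposed to compounds for 17 h at 37C.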

A short description of assay [2]: qHTS assay to identify small molecule agonists of H2AX (AID 1224845; active = well fitted activation curve with a large enough effect in the signal ratio in the repeat runs, not every such curve was filed as active; the % refers to the signal ratio; also: potency is read from the fitted curve at half-maximal effect). In short, it runs like this: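 Wild-type CHO-K1 cells plated overnight, then exposed 3 hr at 37C to compounds at 15 concentrations (0.76% DMSO). Lysed, then HTRF anti-pH2AX(S139)-cryptate/anti-H2AX-d2 detection after 24 hr at room temperature; emissions 665 and 620 nm.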
On the technique in general: Quantitative high-throughput screening tests each substance at several concentrations.

Assay [3] can be described thus: qHTS assay to identify small molecule agonists of H2AX - cell viability counter screen (AID 1224847; calls by dose curve; also: nearly all actives have a fitted effect of over 30% in size; also: potency is read from the fitted curve at half-maximal effect). Put shortly:
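Wild-type CHO-K1 cells (10% FBS medium) were plated overnight at 37C, exposed to compounds at 15 concentrations for 3 hr at 37C (0.76% DMSO final), and viability was read as CellTiter-Glo luminescence after 30 min at room temperature.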

Assay [4] in a line: qHTS RealTime-Glo MT Cell Viability Assay in HepG2 cells - 24 hour (AID 1224867). Also: nearly all actives have a fitted effect of over 50% in size. Also: potency is read from the fitted curve at half-maximal effect. Put shortly:
(§1)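 Compound treatment began 5 h after plating HepG2 cells (600/well) with NanoLuc luciferase and prosubstrate. Plates stayed at 37 C for 40 h; luminescence was captured at six time points, 0 h through 40 h.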

Assay [5] in a line: qHTS RealTime-Glo MT Cell Viability Assay in HEK293 cells - 32 hour (AID 1224868). Also: nearly all actives have a fitted effect of over 50% in size. Also: potency is read from the fitted curve at half-maximal effect. In short, it runs like this:
(§2)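 Quantitative high-throughput screen of the Tox21 10K library in HEK293: cells and RealTime-Glo reagents plated together, compound added at 5 h, luminescence monitored through 40 h at 37 C.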

Assay [6] in a line: A CellTox Green Cytotoxicity Assay to monitor cytotoxicity in HEK293 cells - 0 hour (AID 1224869). Also: % is scaled to controls: 0 for no effect and ±100 for the full control effect; nearly all actives have a fitted effect of over 50% in size. In short, it runs like this: (§3)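 Fluorescence from a DNA-binding dye excluded by viable cells was measured repeatedly in the same HEK293 wells (600 cells/well) during continuous compound exposure at 37 C. Each assay gives one read point: 0, 8, 16, 24, 32 or 40 h.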
Assay [7] is described as follows: A CellTox Green Cytotoxicity Assay to monitor cytotoxicity in HEK293 cells - 40 hour (AID 1224871). Also: nearly all actives have a fitted effect of over 45% in size. Also: potency is read from the fitted curve at half-maximal effect. Put shortly: as §3
A short description of assay [8]: qHTS RealTime-Glo MT Cell Viability Assay in HEK293 cells - 16 hour (AID 1224872). Also: nearly all actives have a fitted effect of over 50% in size. Also: potency is read from the fitted curve at half-maximal effect. In short, it runs like this: as §2
Assay [9] can be described thus: qHTS RealTime-Glo MT Cell Viability Assay in HepG2 cells - 8 hour (AID 1224873). Also: nearly all actives have a fitted effect of over 55% in size. Also: potency is read from the fitted curve at half-maximal effect. Put shortly:
(§4)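 HepG2 cells mixed with RealTime-Glo MT reagents (NanoLuc plus cell-permeant prosubstrate) were seeded at 600 cells/well, incubated 5 h at 37 C/5% CO2, then pinned with compounds in DMSO; nonlytic luminescence tracked viability during 40 h treatment.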

Assay [10] is described as follows: qHTS RealTime-Glo MT Cell Viability Assay in HEK293 cells - 40 hour (AID 1224874). Also: nearly all actives have a fitted effect of over 50% in size. Also: potency is read from the fitted curve at half-maximal effect. As to max response: % is scaled to controls: 0 for no effect and ±100 for the full control effect. The settings on record: RealTime-Glo luminescence; max response: stronger effect = lower value. In short, it runs like this:
(§5)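 Luminescence, which tracks viable cell number through reduction of the prosubstrate to a NanoLuc substrate, was read over continuous 37 C culture. Cells (600/well) were premixed with reagent and rested 5 h before 23 nL of compound in DMSO was pinned.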

The nature of assay [11]: A CellTox Green Cytotoxicity Assay to monitor cytotoxicity in HEK293 cells - 24 hour (AID 1224875). Also: nearly all actives have a fitted effect of over 45% in size. Also: potency is read from the fitted curve at half-maximal effect. As to activity change: % is scaled to controls: 0 for no effect and ±100 for the full control effect. In short, it runs like this:
as §3

Assay [12] in a line: A CellTox Green Cytotoxicity Assay to monitor cytotoxicity in HepG2 cells - 16 hour (AID 1224876). Also: nearly all actives have a fitted effect of over 45% in size. Also: potency is read from the fitted curve at half-maximal effect. In short, it runs like this: (§6)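 Real-time cytotoxicity: fluorescence of a cell-impermeant cyanine dye binding DNA of dead HepG2 cells, measured repeatedly (0–40 h) during compound exposure at 37 C. Cells seeded 600/well with reagent, dosed after 5 h.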
Assay [13] can be described thus: qHTS RealTime-Glo MT Cell Viability Assay in HepG2 cells - 32 hour (AID 1224877). Also: nearly all actives have a fitted effect of over 55% in size. Also: potency is read from the fitted curve at half-maximal effect. In short, it runs like this:
as §1

A short description of assay [14]: qHTS RealTime-Glo MT Cell Viability Assay in HEK293 cells - 0 hour (AID 1224880). Also: top concentration of the series differs between compounds; % is scaled to controls: 0 for no effect and ±100 for the full control effect; nearly all actives have a fitted effect of over 45% in size. Put shortly:
as §5

The nature of assay [15]: qHTS assay to identify small molecule antagonists of the estrogen related receptor (ERR) signaling pathway from Tox21 library (AID 1224848). Put shortly: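 Tox21 10K compounds in DMSO tested for ERR pathway antagonism in NTP's ERR cell line; 18 h, 37 C exposure; ONE-Glo luminescence.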
Assay [16] in a line: qHTS assay to identify small molecule agonists of the estrogen related receptor (ERR) signaling pathway from Tox21 library (AID 1224849; calls by dose curve; also: % is scaled to controls: 0 for no effect and ±100 for the full control effect; nearly all actives have a fitted effect of over 15% in size). The settings on record: ERR reporter cell line, ONE-Glo luciferase, 18 h; at 92.4 µM (top of the series). Put shortly:
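Luminescent agonist read-out (One-Glo, 30-minute room-temperature incubation) following 18-hour compound treatment at 37 C of the ERR cell line, which had been plated 6 hours before dosing.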

Assay [17] in a line: qHTS RealTime-Glo MT Cell Viability Assay in HepG2 cells - 40 hour (AID 1224870). Also: nearly all actives have a fitted effect of over 50% in size. Also: potency is read from the fitted curve at half-maximal effect. Put shortly: as §4
A short description of assay [18]: A CellTox Green Cytotoxicity Assay to monitor cytotoxicity in HepG2 cells - 24 hour (AID 1224878). Also: nearly all actives have a fitted effect of over 45% in size. Also: potency is read from the fitted curve at half-maximal effect. As to Cytotoxicity: % is scaled to controls: 0 for no effect and ±100 for the full control effect. Put shortly: as §6
A short description of assay [19]: qHTS assay to identify small molecule agonists of the hypoxia (HIF-1) signaling pathway (AID 1224846; active = well fitted activation curve with a large enough effect in the signal ratio in the repeat runs, not every such curve was filed as active; the % refers to the signal ratio; also: % is scaled to controls: 0 for no effect and ±100 for the full control effect). Put shortly: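 Compounds added to ME-180 cells carrying hypoxia-response-element beta-lactamase reporter (0.5% dialyzed FBS, 5 h preplating), 17 h at 37C; agonist activity detected by CCF4-AM B/G FRET read-out.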
Assay [20] in a line: A CellTox Green Cytotoxicity Assay to monitor cytotoxicity in HepG2 cells - 40 hour (AID 1224879). Also: % is scaled to controls: 0 for no effect and ±100 for the full control effect; nearly all actives have a fitted effect of over 40% in size. Put shortly:
as §6

Turning to `CCCCCCCC[N+](C)(CCCCCCCC)CCCCCCCC`, the Potency was 15.5 µM (active) and 9.79 µM (active) and 19.5 µM (active) in assay [1]; “inactive and 17.9 µM (active)” in assay [2]; 44.9 µM (active) and 567 nM (active) and 35.7 µM (active) in assay [3]; 10.9 µM (active) and 21.9 µM (active) and 9.77 µM (active) in assay [4]; 218 nM (active) and 138 nM (active) and 1.55 µM (active) in [5]; 24.5 µM (active) and 27.6 µM (active) and 12.3 µM (active) in assay [7]. Moreover, the Potency was 2.75 µM (active) and 1.1 µM (active) and 6.16 µM (active) in [8]; 17.3 µM (active) and 30.9 µM (active) and 17.4 µM (active) in assay [9]; 173 nM (active) and 138 nM (active) and 1.1 µM (active) in [10]; 21.8 µM (active) and 21.9 µM (active) and 9.77 µM (active) in assay [11]; 15.5 µM (active) and 21.9 µM (active) and 17.4 µM (active) in assay [12]; 9.75 µM (active) and 19.5 µM (active) and 8.71 µM (active) in assay [13]. Further, the Potency result in [6] and in assay [14] was “inactive” throughout.
Turning to `CCC[CH2][Sn]([Cl])([Cl])[CH2]CCC`, the Potency in assay [1] was 624 nM (active) and 977 nM (active); in [2] it was 1.28 µM (active) and 1.27 µM (active); in assay [3], 11.4 µM (active) and 25.3 µM (active); in assay [15], 155 nM (active) and 172 nM (active); in assay [4], 313 nM (active) and 219 nM (active); in assay [5], 99 nM (active) and 123 nM (active). For the same molecule, the Potency in assay [17] was 198 nM (active) and 138 nM (active); in [7], 351 nM (active) and 490 nM (active); in assay [8], 198 nM (active) and 174 nM (active); in assay [9], 7.86 µM (active) and 8.71 µM (active); in assay [10] it was 88.2 nM (active) and 110 nM (active); in assay [11] it was 556 nM (active) and 2.19 µM (active). The Potency in assay [12] is 2.22 µM (active) and 1.74 µM (active); in [13], 222 nM (active) and 155 nM (active); in assay [18] it was 442 nM (active) and 436 nM (active). Besides, the activity change, positive = activation in assay [16] is -84.1% (inactive) and -80% (inactive). Further, the Potency entry in assay [6] and in [14] was “inactive” each time.
On to `CC(C)(c1ccc(OCC2CO2)cc1)c1ccc(OCC2CO2)cc1` (stereo not given), for which the Potency entry in assay [2], in [3], in [4], in assay [5], in assay [6] and in assay [7] was “inactive” in each case. For the same molecule, the Potency entry in assay [8], in [11], in assay [12], in assay [13], in [20] and in [14] was “inactive” in each case. The call in [19] was inactive. For the same molecule, in assay [15], the Potency was 61.9 µM (active). Besides, in assay [16], the activity change, positive = activation was -61.1% (inactive) and -21.3% (inactive). Moreover, the max response in assay [10] was -0.153% (inactive).
Consider `COc1ccc(O)c(C(C)(C)C)c1`, for which the Potency result in assay [1], in assay [2], in assay [3], in [4], in [5] and in assay [6] was “inactive” throughout. Moreover, the Potency entry in assay [7], in assay [8], in assay [11], in assay [12], in [13] and in assay [14] was “inactive” in each case. Further, the result in assay [19] was inactive. The max response in assay [10] is -6.92% (inactive) and 11.9% (inactive).
Take `O=[N+]([O-])c1ccc(Nc2ccccc2)cc1`: the Potency entry in assay [1], in assay [4], in [6], in assay [7], in assay [9] and in [11] was “inactive” each time. Besides, the Potency result in assay [12], in assay [13], in assay [20] and in assay [14] was “inactive” each time. In assay [19], the result was inactive. Moreover, the Potency in assay [3] is 80 µM (active); in assay [5], 24.7 µM (active) and 19.5 µM (active); in assay [8], 27.8 µM (active); in assay [10] it was 27.8 µM (active) and 21.9 µM (active). Moreover, in assay [16], the activity change, positive = activation is -30.2% (inactive) and -27.4% (inactive).
On to `CCOP(=S)(OCC)SCSC(C)(C)C`, for which the Potency result in assay [1], in assay [3], in assay [4], in assay [5], in assay [6] and in assay [17] was “inactive” in each case. In addition, the Potency entry in assay [7], in assay [8], in assay [9], in assay [11], in assay [12] and in [13] was “inactive” throughout. For the same molecule, the Potency result in assay [18], in assay [20] and in assay [14] was “inactive” throughout. In addition, the call in assay [19] was inactive. In addition, the max response in assay [10] is 5.63% (inactive) and -1.38% (inactive).
